Hit rate of the full screen: of about 360,000 compounds, about 3,100 (0.86%) were called active. For the sample, actives were picked, then their nearest neighbours and some compounds at random. A number with no mark means an inactive call.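 How the source made its calls: active means inhibition or corrected inhibition above about 18%, plus a signal ratio from 0.5 to 1.5 (limit read from the data, passing the limit was not always enough); inactive means the rest.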
Biological target: Neuropilin-1 (Homo sapiens) (UniProt O14786)
Experiment: modulators of CendR peptide binding to NRP-1, primary screen, biochemical, fluorescence polarization, uHTS (AID 602438)
Conditions: FAM-RPARPAR peptide binding to NRP-1, fluorescence polarization; at 25 µM; active compounds read high

Chain of Neuropilin-1 (Homo sapiens) (O14786 whole entry, looked up): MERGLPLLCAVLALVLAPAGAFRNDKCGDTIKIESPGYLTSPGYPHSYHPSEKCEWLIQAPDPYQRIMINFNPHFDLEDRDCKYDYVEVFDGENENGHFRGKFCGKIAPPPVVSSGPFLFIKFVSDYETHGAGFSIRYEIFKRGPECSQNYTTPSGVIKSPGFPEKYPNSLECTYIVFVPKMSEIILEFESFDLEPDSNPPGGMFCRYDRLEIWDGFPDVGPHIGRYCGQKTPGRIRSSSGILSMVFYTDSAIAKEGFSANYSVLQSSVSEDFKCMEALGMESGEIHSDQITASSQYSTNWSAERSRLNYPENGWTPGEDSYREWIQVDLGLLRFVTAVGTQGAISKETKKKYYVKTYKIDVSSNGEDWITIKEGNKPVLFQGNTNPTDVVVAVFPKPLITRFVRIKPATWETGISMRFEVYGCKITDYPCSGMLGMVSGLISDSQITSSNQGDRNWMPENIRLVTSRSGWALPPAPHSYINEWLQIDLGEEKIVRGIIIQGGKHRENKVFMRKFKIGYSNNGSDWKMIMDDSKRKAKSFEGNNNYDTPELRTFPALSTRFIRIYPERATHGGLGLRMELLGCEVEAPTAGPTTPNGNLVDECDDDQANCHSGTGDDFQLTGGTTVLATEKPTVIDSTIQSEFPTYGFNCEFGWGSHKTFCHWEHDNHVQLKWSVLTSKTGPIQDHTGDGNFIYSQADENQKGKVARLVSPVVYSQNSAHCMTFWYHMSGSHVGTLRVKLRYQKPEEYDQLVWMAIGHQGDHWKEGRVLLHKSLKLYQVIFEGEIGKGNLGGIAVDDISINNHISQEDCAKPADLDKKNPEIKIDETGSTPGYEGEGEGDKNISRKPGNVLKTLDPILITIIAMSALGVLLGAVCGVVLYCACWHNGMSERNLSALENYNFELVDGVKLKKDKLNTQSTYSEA

| Structure (SMILES) | inhibition |
| --- | --- |
| COc1ccc(OC)c(S(=O)(=O)Nc2ccccc2F)c1 | -3.6% |
| CNS(=O)(=O)c1cccc(C(=O)NC2CCCc3ccccc32)c1 (stereo unspecified) | -7.1% |
| CCOCCn1[nH]c2ccccc2c1=O | 8.9% |
| COc1ccc(COC(=O)c2ccc(Cl)c(S(=O)(=O)N3CCOCC3)c2)cc1F | -7.6% |
| Cc1c(CC(=O)N2CCN(C(=O)C3COc4ccccc4O3)CC2)c(=O)oc2c(O)c(O)ccc12 (stereo unspecified) | -49.5% |
| CC1CC(C)CN(c2ccc(S(=O)(=O)N3CCOCC3)cc2)C1 (stereo unspecified) | 22.3% (active) |
| CN(C(=O)C1CCN(c2ncnc3c2nc2n3CCCCC2)CC1)C1CCCCC1 | 18.4% (active) |
| COc1cc(C2c3cc4c(cc3C(O)C3COC(=O)C23)OCO4)cc(OC)c1OC (stereo unspecified) | -3.6% |
| COc1ccc2oc(N)c(C=O)c(=O)c2c1 | 13.3% |
| O=C1Nc2ccccc2-n2nnnc2C1N1CCN(c2cccc(C(F)(F)F)n2)CC1 (stereo unspecified) | 3.4% |
| O=C(COc1ccc(S(=O)(=O)NCCc2ccccc2)cc1)N1CCCC1 | 0.6% |
| Cc1ccc(S(=O)(=O)NNC(=O)Nc2cccc3ccccc23)cc1 | 1.8% |
| O=C(CNCc1ccco1)Nc1cc(S(=O)(=O)N2CCOCC2)ccc1N1CCCC1 | 7.8% |
| O=S(=O)(c1ccc(Br)cc1)c1nc(-c2ccccc2)oc1N1CCOCC1 | 0.9% |
| CC1(C)S[C@@H]2[C@H](NC(=O)COc3ccccc3)C(=O)N2C1C(=O)OCc1ccccc1 (stereo partly specified) | 26.2% (active) |
| CC1CCCCN1CCCNC(=O)Cn1ncc2c([nH]c3ccccc32)c1=O (stereo unspecified) | 6.7% |
| O=C(CSCc1c(F)cccc1Cl)NCC1CCCO1 (stereo unspecified) | -9.5% |
| COc1ccc(Cl)cc1NC(=O)NC(C)C(C)(C)C (stereo unspecified) | -1.8% |
| Nn1c(SCC(=O)NC2CCCC2)nnc1-c1ccccc1F | 6.4% |

| Structure (SMILES) | inhibition |
| --- | --- |
| Cc1ccc(NC(=O)CCN2C(=O)c3ccccc3C2=O)cc1C | 15.6% |
| CC(=O)NC(Cc1ccc(F)cc1)C(=O)O (stereo unspecified) | -13.6% |
| COc1ccc(C)cc1N(CC(=O)NC(C)c1ccccc1)S(C)(=O)=O (stereo unspecified) | 3.7% |
| CCCCNC(=O)C1(O)c2ccccc2NC(=O)N1c1ccc(Cl)cc1 (stereo unspecified) | 3.9% |
| O=C(Cc1ccccc1Cl)N1CCOCC1 | 45.9% (active) |
| CCOC(=O)c1cc2n(c1N)-c1ccccc1C2=O | 29.5% (active) |
| CC(=O)Nn1cc2c(=O)n(C)c(=O)n(C)c2c1 | -0.7% |
| CCN(CC)C(=O)N1CCN(C(=O)c2ccc(C)cn2)CC1 | 0.3% |
| Cc1ccn2c(c1)nc(=O)c1cc(S(=O)(=O)N3CCC(C)CC3)ccc12 | -3.9% |
| O=C(O)c1ccccc1OCc1ccccc1Cl | 5.3% |
| CC1OC2C(OC1C)N(S(C)(=O)=O)CCN2S(C)(=O)=O (stereo unspecified) | -3.5% |
| CCN(CC(=O)Nc1c(F)cccc1F)C(=O)c1cnc(C)cn1 | 3.1% |
| COc1cccc(CNC(=O)C2CCN(S(=O)(=O)c3cccc4cccnc34)CC2)c1 | -3% |
| COCC(=O)Nc1cc(C(=O)OC)cc(C(=O)OC)c1 | 5.2% |
| CCOC(=O)N1CCN(C(c2ccnc3ccccc23)c2nnnn2-c2c(C)cccc2C)CC1 (stereo unspecified) | -13.7% |
| CCc1ccccc1NC(=O)CN(C)S(=O)(=O)c1ccc2c(c1)c(=O)n(C)c(=O)n2C | 7.6% |
| COc1ccccc1N1CCN(C(=O)c2cc(=O)c3cc(C)cc(C)c3o2)CC1 | 14.6% |
| Cn1cccc1Cc1nnc(SCC(=O)NCc2ccc3c(c2)OCO3)n1CCc1ccccc1 | -7.4% |
| COc1cc(Br)c(-c2sc(Nc3ccccc3)n[n+]2-c2ccccc2)cc1OC | 23.7% (active) |

| Structure (SMILES) | inhibition |
| --- | --- |
| Cc1ccc(OCC(=O)N2CCN(C(=O)c3cccnc3)CC2)cc1 | 6.1% |
| C[C@@H]1CN([C@H](C)CO)C(=O)CCCn2cc(nn2)CO[C@H]1CN(C)S(C)(=O)=O | -4.3% |
| Cc1cc(C)nc(NC(=O)/C=C/c2ccc(Cl)cc2)n1 | 6.6% |
| CCOc1ccc(NC(=O)CC(Cc2ccc(Cl)cc2)C(=O)O)cc1 (stereo unspecified) | 1.1% |
| CCCN1C2CCCC1CC(NC(=O)NC13CC4CC(CC(C4)C1)C3)C2 (stereo unspecified) | 5.4% |
| O=C(COc1ccc(/C=N/NS(=O)(=O)c2ccccc2)cc1)NCCc1ccccc1 | 31.8% (active) |
| Cc1cccc(N(C(=O)c2ccc(CN3CCOCC3)o2)C(C(=O)NC2CCCCC2)c2ccc(F)cc2)c1 (stereo unspecified) | -7.1% |
| O=C(CN1CCN(Cc2ccc(F)cc2Cl)C1=O)NCc1cccs1 | -1.9% |
| C=CCOc1ccc(C2/C(=C(\O)c3c(C)[nH]c(C(=O)OC)c3C)C(=O)C(=O)N2CCN(C)C)cc1 (stereo unspecified) | 29.5% (active) |
| CC(=O)N1CCC(C(=O)OCc2ccc(Cl)cc2)(c2ccccc2)CC1 | -3% |
| CN(C)/C(=N\OC(=O)c1ccccc1)c1nonc1N | 2% |
| CC(=O)N1c2ccc(S(=O)(=O)N3CCC(C(=O)NCc4ccc(F)cc4)CC3)cc2CC1C (stereo unspecified) | -3.5% |
| COC(=O)C1(C(=O)OC)C/C=C\CN(S(=O)(=O)c2ccccc2[N+](=O)[O-])CCC1 | 4.4% |
| CC12COC3(C(=O)Nc4ccc(Cl)cn4)CC1CCC32C (stereo unspecified) | -0.2% |
| O=C1CCC/C=C\C[C@@H](CC(=O)N(CCO)Cc2ccccc2)C(=O)NCCO1 | 4.9% |
| Cc1ccc(-c2noc(-c3ccccc3C(=O)NCC3CCCO3)n2)cc1 (stereo unspecified) | 28% (active) |
| CN(C)S(=O)(=O)Oc1ccccc1C(=O)Nc1ccccc1Cl | 50.6% (active) |
| CC(=O)Cn1ncc(N2CCOCC2)c(Br)c1=O | -5.8% |
